In PubChem BioAssay (NCI):
The panel holds about 83,000 compounds, 20% with a hit somewhere; the sample as a whole holds those more often.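 The endpoint reported here, percent growth, reads 100 for growth as untreated, 0 for no net growth and -100 for all cells dead.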 Active and inactive are the calls of the source. How the source made its calls: active means growth percent below 10; inactive means the rest.

The compounds below were run on MDA-MB-468 breast (assay: NCI-60 one-dose screen, 48 h (100 = growth as untreated, 0 = no growth, -100 = all killed)). Conditions: 10 µM unless noted.

Structure (SMILES)	growth
COC(=O)c1ccc(NC2=C(Cl)C(=O)c3nc(C)ccc3C2=O)cc1	56% (inactive)
O=C(Cn1c2ccccc2c2ccncc21)N/N=C\c1ccc2ccccc2c1	19.7% (inactive)
COc1ccc(Cn2cc3c(c2-c2ccccc2)CC(C)(C)c2cnoc2-3)cc1	3.53% (active)
COc1ccc(C2=C(CN)C(O)NC(=NCC(=O)c3ccc4ccccc4c3)N2)cc1 (stereo not given)	118% (inactive)
COc1c2ccccc2c(OC)c2[nH]c(=O)ccc12	60.9% (inactive)
O=C1/C(=C/c2ccc(O)cc2)COc2ccc(-c3ccccc3)cc21	65% (inactive)
COC(=O)C1(C)CCC[C@]2(C)[C@H]3C[C@H]4C(C(C)C)=C[C@]3(CC[C@@H]12)[C@H]1[C@@H]4[C@@H](OCC#CCN2CCOCC2)CC[C@@H]1OCC#CCN1CCOCC1 (stereo not given in full)	80% (inactive)
CC1(C)S(=O)(=O)OCCOS1(=O)=O	101% (inactive)
CC(C)(C)OC(=O)c1ccc(NCc2cc(O)ccc2O)cc1	-17.6% (active)
CC(C)(C)[Si](C)(C)O[C@H]1C(=O)C=CN2CC=C[C@@H]12	99.4% [100 µM] (inactive)
Cc1nc2ccccc2c(/C=C/c2ccc(Cl)cc2)c1C(=O)/C=C/c1cccs1	79.7% (inactive)
CC(=O)N1CCN(CCNC(=O)n2cc(-c3ccncc3)c(-c3ccc(O)c(Cl)c3)n2)CC1	112% (inactive)
CC(C)(C)c1ccc(OCCCCCCN2CCNCC2)cc1	10.6% (inactive)
O=C1CCC/C=C\C[C@H]2C=CC(=O)/C2=C/C[C@H](C/C=C\CC(F)(F)F)O1	-46.5% (active)
COc1cc(CNS(=O)(=O)c2ccc(C)cc2)ccc1OCc1cn(-c2ccc(Br)cc2)nn1	95.5% (inactive)
O=C(O)c1ccc(-c2nn(-c3ccc(C(F)(F)F)cc3)cc2CNc2ccc(Oc3ccccc3)cc2)cc1	117% (inactive)
Cc1noc(C)c1CSc1nc2ccccc2n1-c1ccccc1	108% (inactive)
CCCC[N+](CCCC)=c1ccc2nc3c(C)cc(N(CC)CC)cc3sc-2c1	-45.9% (active)
CCCCNC(=O)Oc1ccc(/C(=C(/C)Cc2ccc(OC)cc2)c2ccc(OCCN3CCCCC3)cc2)cc1	60.1% (inactive)
C=C1C(=O)O[C@H]2[C@H]1CC/C(COC(=O)C(=O)c1c[nH]c3ccc(OC)cc13)=C\CC[C@@]1(C)O[C@@H]21	-67.5% (active)

Structure (SMILES)	growth
Cc1cc(C)c(S(=O)O)c(C)c1	106% (inactive)
COc1cc(-c2cc(/C=C3\CCCCC3=O)[nH]n2)cc(OC)c1OC	85.2% (inactive)
C=CCn1c(CN2CCN(c3cc4c(cc3F)c(=O)c(C(=O)O)cn4C3CC3)CC2)n[nH]c1=S	105% (inactive)
O=C1c2c(c3c4ccc(Br)cc4oc3c3[nH]c4ccccc4c23)C(=O)N1O	45.3% (inactive)
O=C(O)CCCCSc1ncnc2nc[nH]c12	96% (inactive)
COc1cc(Cn2ccc3c2-c2oncc2CC3)cc(OC)c1	10.9% (inactive)
CC(C)(C)Nc1nc2c(OCCc3ccccc3)cccn2c1-c1ccccc1Cl	-27.8% (active)
N#C/C(=C\c1ccc(Br)cc1)n1nnc2c(F)cccc21	-10.8% (active)
CN1CCCCC1CCN1c2ccccc2Sc2ccc(Cl)cc21 (stereo not given)	30.2% (inactive)
O=C(NCCNc1nccc(-c2c(-c3cccc(O)c3)nc3sccn23)n1)c1ccccc1O	52% (inactive)
COc1cc(NCCN(CC(C)C)CC(C)C)c2ncc(C)cc2c1	11.7% (inactive)
CN(C)c1ccc(/C=C\C2=[N+](C)c3ccccc3C2(C)C)cc1	11% (inactive)
OC(c1cc(-c2ccc(C(F)(F)F)cc2)nc(-c2ccc(C(F)(F)F)cc2)c1)C1CCCCN1 (stereo not given)	-85.1% (active)
N#C/C(=N\Nc1ccc(F)cc1)C(=O)Nc1cc(-c2ccccc2)nn1-c1ccccc1	-21% (active)
N#C/C(=C\c1ccc(-c2ccc(Cl)cc2Cl)o1)c1ccc(F)cc1	96.3% (inactive)
CNC(=O)c1c(NC(=O)c2ccc(F)cc2F)sc2c1CCC(=O)C2	-15.5% (active)
O=C(Nc1cccc(Cn2c(=O)[nH]c3ccc(Oc4ncccn4)cc3c2=O)c1)c1cc(Cl)cc(Cl)c1	50.5% (inactive)
COc1ccc(NC2=C(Cl)C(=O)c3nc(C)ccc3C2=O)cc1OC	58.1% (inactive)
CCN(CC)CCCCNc1c2ccc(Cl)cc2nc2ccc(OC)cc12	-42.7% (active)
Oc1cccc(Nc2nccc(-c3ccc4ccccc4c3)n2)c1	15.6% (inactive)
